Reference: PubChem BioAssay AID488841 (Sanford-Burnham Center for Chemical Genomics, 2010)
The whole screen tested about 1,400 compounds, of which about 380 (27%) were called active.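 The calls were made as follows: active = mean inhibition above 50% across duplicate retests at 10 µM; inactive = the rest.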 The list shows a part of the results.

Assay: inhibition of NALP1/ASC/caspase-1 reporter signal in yeast, confirmation, NALP1 inhibitor project, S. cerevisiae, luminescence, single concentration (AID 488841);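 also: plate controls were DMSO in galactose medium for no effect and cells in plain SD medium for full effect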
Conditions: S. cerevisiae NALP1/ASC/Caspase-1 reporter, beta-gal luminescence; at 10 µM; stronger effect = higher value

inhibition, active:
Cc1ccc(NC(=O)CNc2ccc(OC(C)C)cc2)cc1 50.8%
O=C(Nc1ccc(Br)c(Cl)c1)C1CC1 56.2%
N/C(Cc1ccc([N+](=O)[O-])cc1)=N\OC(=O)c1ccccc1Br 55.1%
CCN1/C(=C/c2ccc3cc(C)ccc3[n+]2CC)Sc2ccccc21 101%
Nc1ccccc1-c1nc2ccccc2[nH]1 71.9%
O=C(Nc1ccc2oc(-c3ccccc3)nc2c1)c1ccco1 86.7%
Brc1ccc(C=Nc2ccc(Nc3ccccc3)cc2)s1 51.1%
O=[N+]([O-])c1cc(S(=O)(=O)N2CCCCCC2)ccc1F 74.7%
Cc1ccc(C(=O)/C=C\C(=O)c2ccc(C)cc2)cc1 51.1%
Cc1cc(C)n(C(C[N+](=O)[O-])c2ccc(Cl)cc2)n1 (centres undefined) 92%
O=C(Nc1ccc2nc3n(c(=O)c2c1)CCCC3)c1cc([N+](=O)[O-])ccc1F 64.8%
CC(C)(C)n1nc(-c2ccc(F)cc2)c2c(N)ncnc21 91.7%
Cc1ccccc1-c1ccc(C(=O)Nc2cccc(F)c2)o1 52.9%
O=C(c1nnsc1S(=O)c1ccc(Cl)cc1)N1CCOCC1 (centres undefined) 76.7%
O=C(Nc1cc(Cl)ccc1-n1cncn1)c1ccc([N+](=O)[O-])s1 90.7%
S=c1[nH]nc(-c2ccco2)n1/N=C/c1cccc(Cl)c1Cl 56%
CC1(C)CCSC(/C=C/c2ccccc2)=N1 84%
O=CC1=C(c2ccccc2)Oc2ccccc2O1 94.8%
Cc1ccc(-n2c(Cl)c(Cl)nc(Cl)c2=O)cc1 100%
O=C(/C=C/c1ccccc1)N1CCC(c2ccccc2)C1 (centres undefined) 54%
O=C1CSC(=S)N1c1ccc(O)cc1 95.2%
CS(=O)(=O)c1nc(-c2ccco2)cc(C(F)(F)F)n1 81.3%
C#C[C@]1(O)CC[C@H]2[C@@H]3CCC4=C(CCC(=O)C4)[C@H]3CC[C@@]21C 59.2%
CCOc1cc(CNCc2ccncc2)cc(Br)c1OCc1ccc(F)cc1 69.7%
O=C(Nc1ccc(C#Cc2ccccc2)cc1)C1CC1 56.5%
COC(=O)c1sccc1NC(=O)c1csc(C)c1 54%
O=C(CCc1nc2ccccc2s1)Nc1ccccc1 77.9%
Cc1ccc(/C(N)=N/OC(=O)c2ccc3c(c2)OCO3)cc1 77.3%
OC(CN1CCN(Cc2ccccc2)CC1)Cn1c2ccccc2c2ccccc21 (centres undefined) 63.1%
CSc1cc(N2CCOCC2)nc(-c2ccccc2Cl)n1 72%
O=C1C=CCC(/C=C/c2ccccc2)O1 (centres undefined) 69.2%

inhibition, inactive:
CCCCN(CC)S(=O)(=O)c1ccccc1 -8.3%
FC(F)(F)C(F)(F)c1nnc2ccc(-n3ccnc3)nn12 23%
Cc1cc(Cl)c(OCCOCCN2CCC(C)CC2)c(Br)c1 44.9%
CCn1c(=O)cc(SCC(=O)N2CCN(C3CCCCC3)CC2)c2ccccc21 32.6%
Cc1nc(NC(=O)/C=C/c2ccccc2)n[nH]1 40.7%
COC(=O)Nc1nc(C)c(C(=O)c2ccccc2)s1 44.9%
O=S(=O)(CC12C3C4C5C1C2C(Br)(C43)C51OCCO1)c1ccccc1 (centres undefined) 40%
Cc1cc(Cl)c(OCCCCN2CCOCC2)c(Br)c1 40.9%
CCOC(=O)C1=Nc2ccccc2C1=[N+]=[N-] 37.8%
Cn1cc(CC(=O)Nc2cccc(C#N)c2)c2ccccc21 26.6%
Cc1ccc(C(=O)NCc2ccco2)cc1S(=O)(=O)Nc1cccc(Cl)c1 25.1%
COC(=O)c1ccccc1SC1CC(=O)N(c2ccccc2)C1=O (centres undefined) 40.2%
COc1ccc(OC)c(NC(=O)c2sc3nc(Cc4ccccc4)cc(C(F)(F)F)c3c2N)c1 23.5%
O=C(COC(=O)CCSc1ccccc1)NCc1ccccc1Cl 22.2%
O=C(N/N=C/c1cccc(F)c1)c1c(O)c2ccccc2[nH]c1=O 31.5%
CC(=O)Nc1cccc(OCCCNC(=O)C2CCC2)c1 28.2%
CC(C)(C)c1cc(C(=O)O)n[nH]1 -1.95%
O=c1ncn(-c2cccc(F)c2)c2ncccc12 37.1%
C=CCCCCc1nc2ccccc2c(=O)n1N 33%
Cc1cc2ccccc2n1CCNCc1c(C(=O)N2CCOCC2)nc2ccccn12 28.2%
CC(C)c1ccc(-c2c(C#N)c(N)nc3c2CCCCC3)cc1 23.8%
CCc1cccc(OCCN2CCCC2)c1 29.9%
CCCCNCCOCCOc1ccccc1-c1ccccc1 44%
O=C(c1ccc(F)cc1)c1cn(Cc2ccc(F)cc2)c2cc3c(cc2c1=O)OCCO3 26.4%
O=C(NCCN1C(=O)S/C(=C\c2cccnc2)C1=O)c1cccc(OC(F)F)c1 39.6%
CCOc1ccc(NC2=C(OC)C(=O)c3ccccc3C2=O)cc1 39.5%
Cc1cc(SC#N)cc(C)c1NC(=O)CCl 21.6%
CCOC(=O)c1[nH]c2ccc(Br)cc2c1NC(=O)CCN1CCC(C)CC1 32.4%
COC(=O)/C(=N/Nc1ccc(C)cc1)N1CCCc2ccccc21 32%
CCSc1nnc(-c2ccncc2)n1Cc1ccccc1 35.8%
CC(NC(=O)c1ccc(F)cc1)C(=O)NC1=NCCS1 (centres undefined) 22.1%
CCOCCCn1c(=NC(C)=O)c(C(=O)OCC)cc2c(=O)n3ccccc3nc21 23.1%
CCc1ccc(OCC(=O)Nc2ccc(CN3CCCCC3)cc2)cc1 48.2%
CC1CN(S(=O)(=O)c2ccc(C(=O)Nc3nc(-c4cc5ccccc5o4)cs3)cc2)CC(C)O1 (centres undefined) 30.1%
COC(=O)CCn1nnc(-c2ccc(C(C)C)cc2)n1 38.5%
O=C1c2ccccc2C(O)N1c1cccnc1 (centres undefined) 27.9%
Cc1ccc(S(=O)(=O)N(C)C)cc1NC(=O)Nc1ccccc1F 21.1%
COc1ccccc1N1C(=O)C2CCC(c3ccccc3)CC2C1=O (centres undefined) 40.1%
COC1=C(Nc2ccccc2)C(=O)c2ccccc2C1=O 17.4%
COc1ccc(/C=C\c2onc(C)c2S(=O)(=O)N2CCC(C(=O)NCc3ccco3)CC2)cc1 41.2%
CCOC(=O)c1sc(=S)n(-c2ccc(OC)cc2)c1C 38.4%
CCc1cccc(C)c1NC(=S)NCCc1c(C)[nH]c2ccc(C)cc12 34.2%
Cc1noc(C)c1S(=O)(=O)N1CCC(C(=O)N2CCC(N3CCCCC3)CC2)CC1 22.1%
CCCc1[nH]nc2c1C(c1ccoc1)C(C#N)=C(N)O2 (centres undefined) 37.9%
O=C(N/N=C/c1ccc2nccnc2c1)c1ccccc1O 25.7%
Cc1ccccc1Cn1c(=N)n(CC(=O)c2ccc([N+](=O)[O-])cc2)c2ccccc21 49.5%
Fc1ccc(Nc2ccnc(Nc3ccc(F)cc3)n2)cc1 29.5%
CN1CCN(S(=O)(=O)c2ccc(Br)c3nsnc23)CC1 19.9%
O=C(CN1CCc2ccccc2C1)NCc1ccco1 18.9%
O=S(=O)(Nc1ccncc1Cl)c1ccccc1 27.6%
CCCCCCOc1ccc(-c2ccc(C#N)cn2)cc1 34.9%
Cc1ccc(NC(=O)CN(C)C(=O)COc2cccc3cccnc23)cc1 25.3%
C=CCc1cc(Cl)ccc1OCCNCCCOC 45.8%
CC(C)c1nc2sc3c(=O)[nH]c(=S)[nH]c3c2c2c1CCC2 30.2%
CCOC(=O)c1c(C)[nH]c(C(=O)COC(=O)c2oc3ccccc3c2C)c1C 23.3%
COc1ccc(C2SCC(=O)N2CCCN(C)C)cc1 (centres undefined) 35%
COC(=O)c1ccc(NC(=O)c2ccccc2N(C)S(=O)(=O)c2ccccc2)cc1 37%
CC(/C=N/NC(=O)CCn1nnc2ccccc21)=C\c1ccccc1 38.2%
Cc1cc(C)c(NC(=O)/C(=C/c2ccccc2)c2ccccc2)c(C)c1 31.8%
COn1c2c(c3c4nonc4ccc31)CCCC2 30.4%
Cc1ccc(NC(=O)CSC2=Nc3ccccc3C3CC=NN23)c(C)c1 (centres undefined) 41.9%
CSc1ccc(CN(C)CC(=O)Nc2ccc(C)cc2Br)cc1 47.1%
CCOC(=O)c1c(/N=C/c2cc(OC)cc([N+](=O)[O-])c2O)sc(C)c1C 44.5%
CC(=O)n1cc(-c2ccncc2)c2ccccc21 46.6%
CCOc1c(Cl)cc(CNCC(C)C)cc1OC 32.7%
COCCCNCCOc1cc(C(C)C)ccc1C 30.8%
Cc1ccc(N/C=C/C(=O)C(C)(C)C)c(O)c1 31.6%
C/C(=N/N=C1\SCC(=O)N1c1ccccc1)c1ccc(C)cc1 28.1%
